A selection: hits, their analogues and other compounds. The true share with any hit is near 3.8%.
CBFb-RUNX1 inh = blocks binding between human CBF-beta and RUNX1; Q01196+Q13951; AlphaScreen CBFb-His/RUNX1-biotin binding, biochemical; Potency, µM (top dose mostly 59.8 µM), for the others: at the highest dose activity, negative = inhibition, most hits filed as inhibitors; 230,000 tested, under 10 active; AID 1477; note: % of control where 0% means no effect
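Interaction loss through any mechanism counts as activity. Pre-formed complex of His-CBF-beta and biotin-RUNX1 (30 nM apiece) is incubated with compound 15 min, then with 50 ng nickel and 50 ng streptavidin beads for 90 min before AlphaScreen detection.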
KCNH2 3.1 block = KCNH2 3.1 (human) potassium channel inhibition. activity change, % (tested at about 1.8 µM). U2OS KCNH2 3.1, thallium flux FluxOr; hits give low values. 340,000 tested, 0.95% active;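 active = maximum activity change below -70%; inconclusive = maximum activity change from -70% to -50%; inactive = maximum activity change above -50%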;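 note: thallium influx rate constant from kinetic fluorescence after stimulation buffer; % is set by controls: 0 for no effect and ±100 for the full control effect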
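U2OS cells transduced with KCNH2 3.1 mutant virus (1.77 x 10^8 /mL, 4 h), plated overnight at 37 C, loaded 45 min with FluxOr dye plus Red40 quencher. Thallium flux rate constant from kinetic reads after stimulation buffer, normalised to controls.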
VDR inhibitor = blocks the human vitamin D receptor; AID 504847; VDR-SRC2-3 peptide fluorescence polarization, 2 h; 400,000 tested, 0.93% active; Potency, µM, for the others: max response, negative = inhibition, actives largely listed as inhibitors; note: potency is the fitted concentration of half-maximal effect; % is set by controls: 0 for no effect and ±100 for the full control effect
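VDR–SRC2-3 interaction, FP format. Cmpds 23 nl via pintool, brief spin, 2 h ambient incubation.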
KCNH2 WT inh = blocks the wildtype human KCNH2 potassium channel; U2OS, BacMam KCNH2, thallium flux FluxOr; hits give low values; activity change, % at 1.84 µM; 340,000 tested, 0.37% active;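 active = maximum activity change below -70%; inconclusive = maximum activity change between -70% and -50%; inactive = maximum activity change above -50%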; note: % is set by controls: 0 for no effect and ±100 for the full control effect
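U2OS cells transduced with wild-type KCNH2 virus are loaded with FluxOr dye for 45 min, and thallium flux is measured in kinetic reads before and after stimulation buffer. Rate constants are normalized to DMSO controls.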
PLK1 PBD inh = inhibitors of human PLK1 polo-box domain binding; P53350; Plk1 PBD binding of FITC phosphopeptide, fluorescence polarization; Potency, µM, inactives show max response, negative = inhibition, actives largely listed as inhibitors; 360,000 tested, 2.8% active; note: potency is the fitted concentration of half-maximal effect; series mostly up to about 57 µM; % is set by controls: 0 for no effect and ±100 for the full control effect; nearly all actives have a fitted effect of over 65% in size
Target sequence (P53350 whole entry, looked up, the tested form may be a part): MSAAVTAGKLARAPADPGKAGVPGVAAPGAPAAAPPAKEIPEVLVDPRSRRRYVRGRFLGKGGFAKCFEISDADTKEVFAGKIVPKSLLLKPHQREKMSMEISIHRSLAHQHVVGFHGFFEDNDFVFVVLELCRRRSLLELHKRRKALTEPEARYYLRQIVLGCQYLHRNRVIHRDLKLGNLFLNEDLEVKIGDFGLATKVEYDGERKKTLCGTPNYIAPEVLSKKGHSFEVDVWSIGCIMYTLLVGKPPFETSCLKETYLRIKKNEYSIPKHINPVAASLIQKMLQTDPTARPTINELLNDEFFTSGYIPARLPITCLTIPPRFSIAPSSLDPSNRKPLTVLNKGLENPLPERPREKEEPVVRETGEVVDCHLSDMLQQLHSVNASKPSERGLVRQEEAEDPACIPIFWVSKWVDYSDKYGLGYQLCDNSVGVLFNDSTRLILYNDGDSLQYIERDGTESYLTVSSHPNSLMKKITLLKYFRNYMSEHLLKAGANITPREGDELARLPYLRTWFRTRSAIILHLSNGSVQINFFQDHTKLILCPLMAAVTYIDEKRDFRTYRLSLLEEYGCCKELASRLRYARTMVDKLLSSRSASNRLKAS
MBNL1-CUG inh = MBNL1-poly(CUG) RNA binding inhibition | Q9NR56 | TR-FRET MBNL1-His/biotin-(CUG)12 binding, 665/545 ratio | Potency, µM (highest dose often 57.5 µM), for the others: top-dose activity change, negative = inhibition, hits mostly inhibitors | 280,000 tested, 0.036% active; active = well fitted inhibition curve with a large enough effect in the signal ratio, with a control signal flat, not every such curve was filed as active; inconclusive = small, poorly fitted or top-dose-only effect, or effect the other way, or a change in a side signal; inactive = no such curve, though single readings can be large or run the other way; the % refers to the signal ratio; note: potency is the fitted concentration of half-maximal effect; % is set by controls: 0 for no effect and ±100 for the full control effect
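MBNL1-His + Biotin-(CUG)12, cpd titration 92 nM–58 uM; Tb anti-His Ab 0.055 ng/ul, SA-XL665 5 nM (final); 60 min RT; ratiometric 665/545 nm, Ex 340 nm; normalized to buffer and full-complex controls.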
The depositor's hits bear a star. Unless noted, calls come from the whole dose curve; as a rule, active = well fitted curve in the direction sought with a large enough effect; inconclusive = small, poorly fitted or top-dose-only effect, or another doubt; inactive = no such curve, though single readings can be large; an effect the other way counts as inactive or inconclusive.

What do the screens show for `COc1cccc2[nH]c3c(N4CCCCC4)ncnc3c12`?
CBFb-RUNX1 inh: 15%; KCNH2 3.1 block: 7; VDR inhibitor: -3%; KCNH2 WT inh: 5; PLK1 PBD inh: -3%; MBNL1-CUG inh: -6%

Results for O=S(=O)(Nc1ccc(O)c2ccccc12)c1cccs1 ?
KCNH2 3.1 block: 20; VDR inhibitor: inconclusive; KCNH2 WT inh: 2; PLK1 PBD inh: 12µM*; MBNL1-CUG inh: inconclusive

Results for CN1CCc2c(sc3c2c(=O)n(-c2cccc(Cl)c2)c2nncn32)C1 ?
KCNH2 3.1 block: 11; VDR inhibitor: 6%; KCNH2 WT inh: 2; PLK1 PBD inh: inconclusive

What do the screens show for `O=C(Nc1ccccc1)Nc1cc(S(=O)(=O)N2CCOCC2)ccc1N1CCCC1`?
CBFb-RUNX1 inh: -4%; KCNH2 3.1 block: -20; VDR inhibitor: -11%; KCNH2 WT inh: 16; PLK1 PBD inh: 21µM*

What do the screens show for `CC(C)N(CCNCC(O)COc1ccc(C(C)(C)c2ccccc2)cc1)C(C)C` (stereo unspecified)?
CBFb-RUNX1 inh: -26%; KCNH2 3.1 block: inconclusive; VDR inhibitor: 2%; KCNH2 WT inh: -96*; PLK1 PBD inh: -1%; MBNL1-CUG inh: -2%

Results for CC1CCC(=O)N(CCOc2ccccc2)CC1 (stereo unspecified) ?
KCNH2 3.1 block: 43; VDR inhibitor: inconclusive; KCNH2 WT inh: -30; PLK1 PBD inh: 27µM*; MBNL1-CUG inh: 2%

How did COC(=O)N/N=C/c1ccc(OS(=O)(=O)c2ccc(C)cc2)c(OC)c1 do in these assays?
CBFb-RUNX1 inh: 11%; KCNH2 3.1 block: 3; VDR inhibitor: -15%; KCNH2 WT inh: 23; PLK1 PBD inh: -6%; MBNL1-CUG inh: 4%

How did Cn1c(SCC(=O)Nc2cccc(F)c2)nnc1-c1cccnc1 do in these assays?
CBFb-RUNX1 inh: 3%; KCNH2 3.1 block: 4; VDR inhibitor: -2%; KCNH2 WT inh: 2; PLK1 PBD inh: 0%; MBNL1-CUG inh: 0%

How did O=C(CCCN1CCC(C(=O)c2ccc(F)cc2)CC1)c1ccc(F)cc1 do in these assays?
KCNH2 3.1 block: -103*; VDR inhibitor: inconclusive; KCNH2 WT inh: -74*; PLK1 PBD inh: -2%; MBNL1-CUG inh: 2%

How did COc1ccc(CC2(CO)CCN(Cc3ccc(OC(F)(F)F)cc3)CC2)cc1 do in these assays?
CBFb-RUNX1 inh: 3%; KCNH2 3.1 block: -81*; VDR inhibitor: -5%; KCNH2 WT inh: inconclusive; PLK1 PBD inh: -14%; MBNL1-CUG inh: -15%

How did COc1ccc(/C=C\c2onc(C)c2S(=O)(=O)N2CCC(C(=O)Nc3cccc(OC)c3)CC2)cc1 do in these assays?
VDR inhibitor: 8%

How did COc1ccc(C)cc1NC(=O)C(OC(=O)c1ccc([N+](=O)[O-])o1)c1ccccc1 (stereo unspecified) do in these assays?
CBFb-RUNX1 inh: -3%; KCNH2 3.1 block: 3; VDR inhibitor: -5%; KCNH2 WT inh: -2; PLK1 PBD inh: 27µM*; MBNL1-CUG inh: inconclusive

How did COc1ccccc1NC(=O)c1c(-c2ccc(C)cc2)nnc2ccccc12 do in these assays?
VDR inhibitor: 2%

How did CSc1ccccc1NC(=O)c1ccc([N+](=O)[O-])cc1 do in these assays?
CBFb-RUNX1 inh: -7%; KCNH2 3.1 block: 10; VDR inhibitor: inconclusive; KCNH2 WT inh: 11; PLK1 PBD inh: 24µM*; MBNL1-CUG inh: inconclusive

How did Cc1ccccc1C(=O)Nc1sc2c(c1C(=O)O)CCC2 do in these assays?
CBFb-RUNX1 inh: -2%; KCNH2 3.1 block: 5; VDR inhibitor: 14%; KCNH2 WT inh: -1; PLK1 PBD inh: -7%; MBNL1-CUG inh: -18%

Results for Cc1cc(C(F)(F)F)c(C#N)c(N2CCOCC2)n1 ?
CBFb-RUNX1 inh: 8%; KCNH2 3.1 block: -3; VDR inhibitor: inconclusive; KCNH2 WT inh: -1; PLK1 PBD inh: 3.4µM*; MBNL1-CUG inh: 3%

What do the screens show for `COc1ccc(-n2c(=O)c3c4c(sc3n(CC(=O)C(C)(C)C)c2=O)CCCC4)c(OC)c1`?
VDR inhibitor: 5%

Source: PubChem BioAssay
